# “And” between values parts separate entries of the source, which are not always exact repeats. Equal entries are not always repeated. In all, about 400,000 compounds went through this assay and about 2,100 (0.53%) were called active. About 14% were inconclusive and are not listed. The rule behind the calls is not given here. The entries come from a sample that favours actives as a whole.
# Target: Ataxin-2 (Homo sapiens) (UniProt Q99700)
# Experiment: qHTS for Inhibitors of ATXN expression.
# Format: functional
# Ataxin-2 (Homo sapiens), sequence (Q99700 whole entry): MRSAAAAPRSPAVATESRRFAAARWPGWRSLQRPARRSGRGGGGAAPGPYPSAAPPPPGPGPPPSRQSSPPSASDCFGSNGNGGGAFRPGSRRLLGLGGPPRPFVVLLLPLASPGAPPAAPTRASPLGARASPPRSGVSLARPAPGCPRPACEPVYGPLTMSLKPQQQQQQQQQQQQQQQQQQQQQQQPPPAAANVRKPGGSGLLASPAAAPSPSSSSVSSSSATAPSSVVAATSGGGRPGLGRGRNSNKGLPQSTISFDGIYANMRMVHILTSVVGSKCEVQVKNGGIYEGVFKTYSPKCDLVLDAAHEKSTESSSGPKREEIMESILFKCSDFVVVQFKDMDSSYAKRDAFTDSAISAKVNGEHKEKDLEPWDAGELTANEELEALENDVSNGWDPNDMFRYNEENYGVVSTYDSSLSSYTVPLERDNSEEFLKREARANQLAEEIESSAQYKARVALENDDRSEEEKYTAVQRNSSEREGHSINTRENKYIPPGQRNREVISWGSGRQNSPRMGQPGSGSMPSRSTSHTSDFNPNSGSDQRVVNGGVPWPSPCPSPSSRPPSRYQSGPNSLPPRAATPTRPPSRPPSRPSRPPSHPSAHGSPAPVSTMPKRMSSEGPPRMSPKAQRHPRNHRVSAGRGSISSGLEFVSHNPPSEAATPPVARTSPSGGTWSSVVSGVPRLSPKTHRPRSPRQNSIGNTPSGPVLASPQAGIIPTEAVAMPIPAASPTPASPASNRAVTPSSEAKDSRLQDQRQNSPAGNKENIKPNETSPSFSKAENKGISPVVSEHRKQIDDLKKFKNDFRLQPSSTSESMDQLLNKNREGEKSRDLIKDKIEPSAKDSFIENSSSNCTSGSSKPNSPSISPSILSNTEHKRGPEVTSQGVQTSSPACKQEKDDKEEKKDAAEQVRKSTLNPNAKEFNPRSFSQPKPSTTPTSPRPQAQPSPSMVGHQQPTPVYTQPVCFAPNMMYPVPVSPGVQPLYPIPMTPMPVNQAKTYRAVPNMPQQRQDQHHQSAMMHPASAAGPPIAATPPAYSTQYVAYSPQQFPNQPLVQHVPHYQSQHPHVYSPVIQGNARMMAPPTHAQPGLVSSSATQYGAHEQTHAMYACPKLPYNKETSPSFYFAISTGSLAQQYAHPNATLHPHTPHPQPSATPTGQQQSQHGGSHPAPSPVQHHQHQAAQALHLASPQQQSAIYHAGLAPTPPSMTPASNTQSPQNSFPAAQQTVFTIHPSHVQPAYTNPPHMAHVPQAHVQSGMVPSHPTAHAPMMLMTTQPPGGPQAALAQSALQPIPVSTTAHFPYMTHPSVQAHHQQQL
row,Compound,Potency
1,CCN(CCCNC(=O)c1cc(Nc2ccc(OC)cc2)nc2ccccc12)c1cccc(C)c1,inactive
2,CCc1cc(=O)oc2c(C)c3c(cc12)CN(CCc1ccccc1)CO3,inactive
3,O=C(c1ccc(F)cc1)C1CCN(C(=O)c2ccccc2F)CC1,inactive
4,Cc1ccc(O)c(C(=O)c2cc(C#N)c(=O)n(-c3nccs3)c2)c1,inactive
5,Cc1cc(C)cc(NC(=O)Nc2ccccc2N2CCCCC2)c1,inactive
6,COc1ccc(/C=C/CN2CCCC(CCC(=O)NCc3ccc(F)c(F)c3)C2)cc1 (configuration not stated),inactive
7,OCCN(CCO)c1nc(N2CCCCC2)c2nc(N(CCO)CCO)nc(N3CCCCC3)c2n1,inactive
8,Cc1cccc(NC(=O)c2ccc(N(Cc3ccccc3)S(C)(=O)=O)cc2)c1,25.1 µM (active)
9,CCc1c(C)sc(NC(=O)c2cc(-c3cc(OC)ccc3OC)on2)c1C#N,22.4 µM (active)
10,Cc1cccc(OCC(O)Cn2ccnc2C)c1 (configuration not stated),inactive
11,COC(=O)c1ccc(C(=O)OC)c(NC(=O)Cc2cccs2)c1,inactive
12,O=C(c1ccccc1)c1ccccc1N1C(=O)C=CC1=O,23.8 µM (active)
13,O=C(Nc1ccc(N2CCOCC2)cc1)c1cccc(S(=O)(=O)N2CCCCCC2)c1,inactive
14,CCCCOC(=O)c1ccc(NC(=O)/C(C#N)=C/c2ccc(-c3ccccc3)o2)cc1,inactive
15,O=C(C1CCCO1)N1CCN(C(=O)C23CC4CC(CC(C4)C2)C3)CC1 (configuration not stated),inactive
16,COc1ccc(N/C=C2/C(=O)N(c3cccc(C)n3)C(=O)c3ccccc32)c(OC)c1,inactive
17,O=S(=O)(Nc1ccc(Cl)cc1)c1ccc(N2CCOCC2)c(NC(=S)NC2CC2)c1,inactive
18,O=C(CN1C(=O)/C(=C\c2cccc(Br)c2)Oc2ccccc21)NCCCN1CCOCC1,39.8 µM (active)
19,Cn1cc(CN2CCC(n3nccc3NC(=O)c3ccc4c(c3)OCO4)CC2)cn1,inactive
20,CN1CCN(C(=O)c2cc3nc(-c4ccco4)cc(C(F)(F)F)n3n2)CC1,inactive
21,C/C(=N\NC(=O)C1(C)CC1(Br)Br)c1cccc(NC(=O)c2ccc(C)o2)c1 (configuration not stated),35.5 µM (active)
22,O=C(N/N=C/c1sc(N2CCOCC2)nc1-c1ccccc1)c1ccccc1Cl,inactive
23,Cc1ccc(NC(=O)NN2CCOCC2)cc1,inactive
24,O=C(Cc1csc(Nc2nc(S)nc3ccccc23)n1)NCCCN1CCN(c2cccc(Cl)c2)CC1,inactive
25,COc1ccc(OCC(=O)Nc2nccs2)cc1,inactive
26,CCc1nc2ccc(C(=O)Nc3nnc(C)s3)cc2nc1CC,inactive

row,Compound,Potency
1,COc1ccc(Cl)cc1C(=O)NNC(=O)c1[nH]nc2ccccc12,inactive
2,Cc1cc(OCC(=O)OCC(=O)NC2CCCCCC2)ccc1Cl,inactive
3,COC(=O)C(C)N=C(S)N1CCN(c2c(F)cc3c(=O)c(C(=O)O)cn(C4CC4)c3c2OC)CC1C (configuration not stated),inactive
4,N#CC1=C(N)OC2=C(CC/C2=C\c2ccccc2Cl)C1c1ccccc1Cl (configuration not stated),inactive
5,CCOc1ncccc1C(=O)Nc1nc(C(C)(C)C)cs1,39.8 µM (active)
6,COC(C/C=C/C(=O)[C@H](C)OCc1ccccc1)OC,39.8 µM (active)
7,COc1ccccc1N1C(=O)C2C(C(=O)c3ccccc3)=NN(c3ccc(Br)cc3)C2C1=O (configuration not stated),inactive
8,N=C1C=CC(=C(c2ccc(N)cc2)c2ccc(N)cc2)C=C1,28.2 µM (active)
9,Cn1cnc([N+](=O)[O-])c1S(=O)(=O)Oc1ccccc1,28.2 µM (active)
10,Cc1ccc(C(=O)NCc2ccc3c(c2)OCO3)cc1N1CCCC1=O,inactive
11,CSc1ccc2c(c1)C(N1CCN(C)CC1)Cc1ccccc1S2 (configuration not stated),22.4 µM (active) and 31.6 µM (active)
12,Cc1c(Cc2ccccc2)c(NCCCO)n2c(nc3ccccc32)c1C#N,inactive
13,N=c1c(C(=O)NCC2CCCO2)cc2c(=O)n3ccccc3nc2n1Cc1ccccc1Cl (configuration not stated),inactive
14,CCOc1ccc(CN2CCCC(N3CCN(c4ccc(OC)cc4)CC3)C2)cc1 (configuration not stated),inactive
15,COc1ccc(-c2nc(CSCC(=O)N3CCN(c4cccc(C)c4)C(C)C3)c(C)o2)cc1OC (configuration not stated),18.9 µM (active)
16,O=C(c1cccc(Cl)c1)N1CCC(N2CCC(C(=O)N3CCCC3)CC2)CC1,8.91 µM (active)
17,CC1CC(Nc2ccccc2)c2ccccc2N1C(=O)c1ccncc1 (configuration not stated),inactive
18,CCCSC(=S)c1c(C)nn(-c2ccccc2)c1O,22.4 µM (active)
19,CC(=O)Nc1ccc2cc3ccc(NC(C)=O)cc3nc2c1,inactive
20,CC(C)C(Cl)=NOC(=O)Nc1ccc(S(N)(=O)=O)cc1,21.2 µM (active)
21,COc1c(CC=C(C)C)c(O)cc2oc(=O)c3c4ccc(O)cc4oc3c12,inactive
22,COc1cccc(C=O)c1OCCCOc1cccc2cccnc12,39.8 µM (active)
23,COCCCn1c(=N)c(C(=O)NCc2ccco2)cc2c(=O)n3ccccc3nc21,inactive
24,CCN(CC)CCOc1ccc(/C(=C(/Cl)c2ccccc2)c2ccccc2)cc1,35.5 µM (active) and 17.8 µM (active)
25,C/C(=N\NC(=O)CC#N)c1cc2ccc(O)cc2oc1=O,inactive
26,CC(C)Cn1c(N)c(C(=O)COC(=O)c2cccnc2Cl)c(=O)n(C)c1=O,inactive

# Source: ChEMBL document CHEMBL1201862, “PubChem BioAssay data set” (2004)
